Experimental data: PubChem BioAssay (NCI)
Compounds without any hit were thinned out: in the full panel of roughly 79,000, 15% have a hit. Values without a mark were called inactive. The source made the active and inactive calls. No stated cut-off is given here; in the data, active means growth inhibition above about 70%; inactive means the rest.

Tests used:
[1] = NCI Yeast Anticancer Drug Screen. Data for the rad50 strain (AID 155);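 further: 0% = growth of vehicle-only cultures of the same strain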; conditions: S. cerevisiae rad50 strain growth inhibition, stronger effect = higher value; at 50.0 µM unless noted
Method in brief: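 Inhibition values express reduced yeast growth in compound-treated cultures relative to vehicle-treated controls.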

[2] = NCI Yeast Anticancer Drug Screen. Data for the mec2-1 strain (AID 157); conditions: S. cerevisiae mec2-1 strain, stronger effect = higher value; at 50.0 µM unless noted
Method in brief: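 Each compound was tested on mec2-1 yeast, a strain altered in DNA damage repair or cell cycle control. Growth inhibition is reported relative to vehicle.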

[3] = NCI Yeast Anticancer Drug Screen. Data for the sgs1 mgt1 strain (AID 161);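 further: 0% = growth of cultures given vehicle only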; conditions: S. cerevisiae sgs1 mgt1 strain, stronger effect = higher value; at 50.0 µM unless noted
Method in brief: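 Inhibition of yeast growth, normalised to vehicle-treated controls, is reported for a strain bearing genetic alterations in DNA damage repair.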

[4] = NCI Yeast Anticancer Drug Screen. Data for the cln2 rad14 strain (AID 165);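 further: 0% = growth equal to vehicle treated cultures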; conditions: S. cerevisiae cln2 rad14 strain, stronger effect = higher value; at 50.0 µM unless noted
Method in brief: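 Test compounds were added to cln2 rad14 yeast cultures; inhibition of growth was then determined by comparison with vehicle treatment.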

[5] = NCI Yeast Anticancer Drug Screen. Data for the bub3 strain (AID 167); conditions: S. cerevisiae bub3 mutant strain, stronger effect = higher value; at 50.0 µM unless noted
Method in brief: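 Steps: expose the mutant yeast strain to compound; grow alongside vehicle-treated cultures; measure growth; express inhibition against the vehicle cultures.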

[6] = NCI Yeast Anticancer Drug Screen. Data for the mlh1 rad18 strain (AID 175); conditions: S. cerevisiae mlh1 rad18 strain growth inhibition, stronger effect = higher value; at 50.0 µM unless noted
Method in brief: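 Inhibition values reflect reduced growth of mutant yeast versus vehicle-treated controls following compound exposure; the mutations affect DNA damage repair.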

| SMILES | growth inhibition [1] | growth inhibition [2] | growth inhibition [3] | growth inhibition [4] | growth inhibition [5] | growth inhibition [6] |
| --- | --- | --- | --- | --- | --- | --- |
| O=C(O)CCCC1CCC(=O)CC1 | -0.4% | -7.55% | -8.1% | -24.4% | 0.5% | 3.35% |
| CCOC(=O)C(F)C(=O)OCC | 14.8% | -2.95% | -1% | 12.1% | -4.55% | -5.4% |
| Cc1c(Cl)cccc1NC(=O)C(C)NCC(C)C (stereo not given) | -4.4% | -0.2% | -6.05% | -11.7% | 14.8% | -19.6% |
| CCS(=O)(=O)/C=C/c1cccs1 | -9.1% | -7.95% | -8.65% | -47.6% | 4.8% | -17.6% |
| CCc1ccc2c(-c3ccccc3)c3c(-c4ccccc4)c4ccccc4c(-c4ccccc4)c3c(-c3ccccc3)c2c1 | 16.6% | 7.3% | -5.8% | -28.4% | -8.15% | 23.4% |
| COc1cccc(N2C(=O)C3c4[nH]c5ccccc5c4C4c5ccccc5CCC4C3C2=O)c1 (stereo not given) | -0.1% | 4.4% | 5.05% | 2.95% | -0.6% | 20.9% |
| NC(=O)OCCOC(N)=O | 7.5% | 1% | -31.9% | -9.95% | 15.8% | 2.55% |
| CCOc1ccc(N=Nc2c(-c3ccccc3)nn(C(=O)CC(=O)Nc3ccccc3Cl)c2-c2ccccc2)cc1 | 20.6% | -8.2% | 34.6% | 3.5% | 31% | 18.7% |
| COc1cccc(-c2cc(=O)c3cc(N4CCOCC4)ccc3[nH]2)c1 | -35.9% | -27.9% | -22.9% | -2% | -40.9% | -58.2% |
| CCCCCCn1ncc2c(N)ncnc21 | 10.4% | 6.85% | -1.3% | -4% | 29.8% | -1.3% |
| Nc1ncnc(Nc2ccc(Cl)cc2Cl)n1 | 5.05% | -11.7% | 5.75% | 1.85% | 5.25% | -7.05% |
| O=c1[nH]nc(Cc2ccccc2)n1CCO | 13.2% | 2.65% | 18.1% | 1.3% | 8.9% | -43.4% |
| COc1cc([C@@H]2c3cc4c(cc3[C@H](OC3OC5COC(c6ccco6)OC5C(O)C3O)C3COC(=O)[C@@H]32)OCO4)cc(OC)c1OC (stereo not given in full) | 7.25% | 18.8% | 7.6% | 17.9% | 0.2% | -42% |
| CN(C)C(=O)NCCN(CCNC(=O)N(C)C)C(=O)N(C)C | -1.7% | 13.2% | -0.9% | -28.3% | -18.8% | -4.15% |
| O=C(O)CC1NC(/C(=C/c2ccccc2O)NC(=O)c2ccccc2)OC1=O (stereo not given) | -1.5% | -5.85% | 15.5% | -5.95% | 15.2% | -28.7% |
| CCCCOC(=O)/C=C/C(=O)OCCCC | -34.6% | 9.6% | 8.85% | 4% | -0.45% | 43.9% |
| COc1ccc(N2C(N)=C(C#N)C(C#N)(C#N)C2c2cccc([N+](=O)[O-])c2)cc1 (stereo not given) | 8.8% | -5.05% | -2.05% | 0.25% | -31.9% | 79.7% (active) |
| CN(C)c1ccc(/C=C/C=C2\C=Cc3ccccc32)cc1 | 0.55% | -17.9% | -6% | -26.2% | -0.25% | -2.75% |
| O=c1cc(Cl)c(=O)n(-c2ccccc2)[nH]1 | 3.5% | -4.75% | -3.25% | -14.6% | 0.9% | 2.7% |
| Cc1cc(N(CCCCl)CCCCl)ccc1C=Nc1cc(Cl)c(O)c(Cl)c1 | 71.8% (active) | 6.15% | 84.8% (active) | -13.9% | 53% | 57.2% |

| SMILES | growth inhibition [1] | growth inhibition [2] | growth inhibition [3] | growth inhibition [4] | growth inhibition [5] | growth inhibition [6] |
| --- | --- | --- | --- | --- | --- | --- |
| CCCCCC=C(C(=O)OCC)C(=O)OCC | 22.9% | -1.7% | -4.15% | 12.3% | -30.4% | 11.1% |
| CC1(C)CC[C@]2(C(=O)O)CCC3(C)C(=CCC4[C@@]5(C)CC[C@H](OC6OCC(O)C(O)C6OC6OC(CO)C(O)C(O)C6O)C(C)(C)C5CC[C@]43C)C2C1 (stereo not given in full) | 84.8% (active) | 85.2% (active) | 89.8% (active) | 87.7% (active) | 88.5% (active) | 87.5% (active) |
| O=C(O)c1ccc([N+](=O)[O-])cc1Br | 3.5% | -2.85% | -4.65% | -45% | -23.6% | 6.2% |
| CCC(NN)C(=O)O (stereo not given) | 5.45% | -14.1% | -33.6% | -26% | -9.5% | -5.35% |
| CC(Br)CCCBr (stereo not given) | -19.1% | -5.65% | -21.1% | -22.4% | -4.5% | -13.8% |
| COc1ccc(C2=Nc3c(nc(OC)[nH]c3=O)NC(c3ccccc3)C2)cc1 (stereo not given) | 12.3% | 10.2% | -10.5% | 7.55% | -8.95% | -21.8% |
| C=Nc1ccc(Nc2ccccc2)cc1 | 5.7% | -5.2% | -2.4% | -3.25% | -1.6% | 3.3% |
| O=C1NCC2(CCNCC2)N1 | -10.3% | 16.7% | 6.45% | 15.6% | 11.1% | -70.6% |
| COC1CCC(OS(C)(=O)=O)C(C)O1 (stereo not given) | 16.8% | -45.9% | 4.6% | -2.15% | -38.7% | 9.85% |
| CN(C)/C=N/n1c2ccccc2c2ccccc21 | -1.7% | -6.8% | 0% | -7.55% | 23.6% | 14.8% |
| C=CCOC(=O)CC(=C)C(=O)O | 18.9% | 31% | 15.8% | -24.8% | 6.2% | 7.55% |
| CC(/C=C/C(=O)c1sc(-n2nc(-c3ccccc3)cc2-c2ccccc2)nc1C)=C\c1ccccc1 | 21.9% | 5.25% | 25.9% | 8.85% | 44.8% | 20.7% |
| N#Cc1sc2c(c1OC(=O)c1cccs1)c(=O)n(-c1ccccc1)c(=S)n2-c1ccccc1 | 3.1% | 10.4% | 17.2% | -5.55% | 25.8% | 15.2% |
| COC(=O)c1cc(C(=O)OC)c(CC(=O)C(=O)NC2C3CC4CC(C3)CC2C4)nc1CC(=O)C(=O)NC1C2CC3CC(C2)CC1C3 (stereo not given) | 0.5% | 25.2% | -11.9% | 10.2% | 13.7% | 10.9% |
| CCn1c(=O)n(Cc2ccccc2)c(=O)c2ccccc21 | 19.6% | 8.95% | 24.8% | 10.8% | -4.7% | 30.3% |
| O=[N+]([O-])c1cc(Cl)ccc1S(=O)(=O)N1CCCc2cc(Cl)ccc21 | 66.2% | 51.8% | 64.8% | 62.1% | 63.6% | 62% |
| CC(C)OC(=O)CCC(N)C(=O)O (stereo not given) | 2.95% | 0.6% | 1.85% | -4.8% | 2.55% | 0.1% |
| Cc1ccc2c(c1)P(=O)(O)c1cc(C)ccc1S2 | -12.4% | -16.6% | 14.4% | 22.4% | -4.05% | 19.7% |
| C=C[C@@]1(C)C=C2CC[C@@H]3[C@](C)(CCC[C@@]3(C)C(=O)O)[C@H]2CC1 | 67.5% | 37.8% | 31.3% | 52.1% | 35.1% | 55.2% |
| COC(=O)C(=O)C1CCc2ccc3ccccc3c2C1=O (stereo not given) | -5.8% | 2.3% | 24.2% | -4.65% | 2.3% | 38.5% |
